# Source: PubChem (National Center for Advancing Translational Sciences (NCATS))
# The list is not random: actives were taken first. Their share in the collection is about 2.4%.
# Pol eta inh-1 = DNA polymerase eta (human) inhibition; Q9Y253; recombinant Pol eta, fluorescent DNA replication assay; Potency, µM (doses to about 114 µM), inactives show at the top dose activity change, negative = inhibition, actives largely listed as inhibitors; 390,000 tested, 1.2% active; AID 588591; also: potency is read from the fitted curve at half-maximal effect; % is scaled to controls: 0 for no effect and ±100 for the full control effect
# Target sequence (Q9Y253 whole entry, looked up): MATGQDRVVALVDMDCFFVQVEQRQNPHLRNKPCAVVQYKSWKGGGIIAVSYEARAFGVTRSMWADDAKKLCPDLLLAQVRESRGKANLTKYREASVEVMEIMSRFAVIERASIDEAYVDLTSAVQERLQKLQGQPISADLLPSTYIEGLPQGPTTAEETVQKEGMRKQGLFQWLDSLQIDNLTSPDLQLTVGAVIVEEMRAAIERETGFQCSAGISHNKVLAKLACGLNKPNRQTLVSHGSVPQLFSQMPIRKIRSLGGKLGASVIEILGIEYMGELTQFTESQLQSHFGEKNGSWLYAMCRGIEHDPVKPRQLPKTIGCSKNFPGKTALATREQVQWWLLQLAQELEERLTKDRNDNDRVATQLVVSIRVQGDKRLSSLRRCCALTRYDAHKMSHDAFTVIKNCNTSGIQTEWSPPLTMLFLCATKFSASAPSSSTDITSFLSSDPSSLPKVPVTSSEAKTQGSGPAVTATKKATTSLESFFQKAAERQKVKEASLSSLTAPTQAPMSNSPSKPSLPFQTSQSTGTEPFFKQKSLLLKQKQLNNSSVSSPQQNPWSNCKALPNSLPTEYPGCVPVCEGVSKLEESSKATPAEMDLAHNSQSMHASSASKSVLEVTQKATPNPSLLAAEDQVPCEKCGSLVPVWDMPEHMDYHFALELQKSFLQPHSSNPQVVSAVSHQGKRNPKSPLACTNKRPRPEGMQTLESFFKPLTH
#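 Pol eta at 10 nM preincubated with compounds 15 min at room temperature; reaction started with fluorescent substrate (50 nM final) and read kinetically at 0 and 10 min.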
# PGK inhibitor = blocks T. brucei phosphoglycerate kinase; PGK/GAPDH coupled, Kinase-Glo luminescence, 60 min; Potency, µM (highest dose often 57.5 µM), without a hit: at the top dose activity change, negative = inhibition, actives largely listed as inhibitors; 380,000 tested, 0.043% active; AID 602233; also: potency is read from the fitted curve at half-maximal effect; % is scaled to controls: 0 for no effect and ±100 for the full control effect; nearly all actives have a fitted effect of over 60% in size
#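 Luminescent ATP detection (Kinase-Glo Plus) follows a 60-minute room-temperature incubation, with wells lacking PGK as controls. Buffer: 100 mM TEA (pH 7.6), 5 mM MgCl2, 0.01% Tween-20. Coupling enzyme GAPDH (100 nM final) supplies unstable 1,3-BPG in-well.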
# Pol kappa inh-1 = DNA polymerase kappa (human) inhibition; Q9UBT6; purified Pol kappa, fluorescent DNA synthesis assay, 10 min; Potency, µM (top dose mostly 107 µM), for inactives: top-dose activity, negative = inhibition, usual class: inhibitors; 400,000 tested, 0.53% active; AID 588579; also: potency is read from the fitted curve at half-maximal effect; % is scaled to controls: 0 for no effect and ±100 for the full control effect
#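 10 nM Pol kappa preincubated 15 min at room temperature with compounds, then reaction started with substrate at 50 nM final. Fluorescence read kinetically at 0 and 10 min; buffer-only wells served as negative control.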
# Pol iota inh = blocks human DNA polymerase iota activity | Pol iota fluorescent replication assay, 10 min | Potency, µM (top dose mostly 115 µM), without a hit: at the top dose activity, negative = inhibition, hits mostly inhibitors | 390,000 tested, 1% active; also: potency is read from the fitted curve at half-maximal effect
#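 Fluorescent replication assay read twice, at 0 min and 10 min after adding 50 nM (final) substrate. Enzyme (10 nM) and compounds were first incubated 15 min at room temperature; enzyme-free buffer wells were negative controls.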
# Pol beta inh = DNA polymerase beta (human) inhibition; Potency, µM (series often up to 114 µM), inactives show top-dose activity change, negative = inhibition, actives largely listed as inhibitors; 340,000 tested, 1.3% active; AID 485314; P06746; Pol beta primer extension/strand displacement, fluorescence kinetic; also: potency is read from the fitted curve at half-maximal effect; % is scaled to controls: 0 for no effect and ±100 for the full control effect
#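 Preincubation: enzyme (10 nM) with compound, 15 min, RT. Reaction: substrate added to 50 nM final. Reads: 0 and 10 min. Analysis: normalized, Hill fit.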
# FEN1 inhibitor = blocks human flap endonuclease 1; P39748; Recombinant FEN1 flap cleavage, fluorescence, 15 min; Potency, µM (titrated, usually from 114 µM), inactives show top-dose activity change, negative = inhibition, hits mostly inhibitors; 390,000 tested, 0.35% active; also: potency is read from the fitted curve at half-maximal effect; % is scaled to controls: 0 for no effect and ±100 for the full control effect; nearly all actives have a fitted effect of over 65% in size
#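 Potency values derive from four-parameter Hill fits of normalized qHTS data. The reaction used 10 nM FEN1 preincubated 15 min at room temperature with compound, then 50 nM DNA substrate, read at 0 and 15 min.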
# GALK confirm = confirmation of human galactokinase (GALK) inhibitors; 150 tested, 70% active; shares compounds with Pol eta inh-1; AID 2015; Potency, µM (series often up to 115 µM), inactives show top-dose activity, negative = inhibition, actives largely listed as inhibitors; purified GALK, Kinase-Glo ATP depletion luminescence
# Redox cycling = counter-screen for GALK inhibitors: redox cycling H2O2 generation | shares compounds with Pol eta inh-1 | Phenol red-HRP H2O2 redox cycling, absorbance 600 nm | Potency, µM (highest dose often 115 µM), for inactives: top-dose activity change, negative = H2O2 signal, actives largely listed as inhibitors | 150 tested, 40% active | AID 2035
# HEK293 tox = counter-screen for GALK inhibitors: HEK293 cell cytotoxicity | shares compounds with Pol eta inh-1 | 170 tested, 10% active | HEK-293 viability, ATP luminescence (CellTiter-Glo), 24/48 h | Potency, µM (titrated, usually from 46.1 µM), for inactives: top-dose activity change, negative = cytotoxicity, usual class: inhibitors; also: potency is read from the fitted curve at half-maximal effect; % is scaled to controls: 0 for no effect and ±100 for the full control effect
# Pol kappa inh-2 = confirmation of human DNA polymerase kappa inhibitors; shares compounds with Pol eta inh-1; Potency, µM, most hits filed as inhibitors; 920 tested, 76% active; purified Pol-kappa, fluorescent strand-displacement substrate; also: potency is read from the fitted curve at half-maximal effect
# Pol eta inh-2 = Pol eta (human) inhibition, cherry-pick confirmation; shares compounds with Pol eta inh-1; Pol eta primer extension, TAMRA/BHQ fluorescence, 10 min; Potency, µM, usual class: inhibitors; 2,600 tested, 64% active; AID 720502; also: potency is read from the fitted curve at half-maximal effect
# Starred values were filed as active, the others as inactive; i = inactive; ? = inconclusive; nt = no result shown; [ ] = remark or other dose. Calls follow the shape of the dose curve; as a rule, active = well fitted curve in the direction sought with a large enough effect; inconclusive = small, poorly fitted or top-dose-only effect, or another doubt; inactive = no such curve, though single readings can be large; an effect the other way counts as inactive or inconclusive.
SMILES,Pol eta inh-1,PGK inhibitor,Pol kappa inh-1,Pol iota inh,Pol beta inh,FEN1 inhibitor,Pol eta inh-2,others
CSc1cccc(NC(=O)c2ccc3c(c2)c(C)c(C)n3Cc2ccc(F)cc2)c1,1%,4%,18%,-9%,25%,-6%,nt,
COc1ccc(NC(=O)CSc2sc3c(O)cc(=O)[nH]c3c2C#N)c(OC)c1,22µM*,-9%,?,2.5µM*,1.6µM*,32µM*,?,Pol kappa inh-2=?
CNC(=S)N/N=C1\C(=O)c2cccc3cccc1c23,2%,-7%,-25%,17%,14%,-18%,nt,
COc1cccc(/C=C/c2nc3ccccc3nc2/C=C/c2cccc(OC)c2OC)c1OC,nt,nt,-11%,27%,nt,-14%,nt,
Cc1ccc(C(=O)COC(=O)c2cc(=O)[nH]c3ccccc23)cc1C,50µM*,-24%,-14%,26%,6%,-13%,67*,
O=C(NC1(O)C(=O)c2ccccc2C1=O)c1ccc(C(F)(F)F)cc1,45µM*,?,-15%,1.8µM*,34%,-5%,?,GALK confirm=19µM*;Redox cycling=11µM*;HEK293 tox=-7%
COc1ccc([C@@H]2CC(=O)c3c(O)cc(O[C@@H]4O[C@H](CO)[C@@H](O)[C@H](O)[C@H]4O[C@@H]4O[C@@H](C)[C@H](O)[C@@H](O)[C@H]4O)cc3O2)cc1,nt,nt,-8%[12 µM],nt,nt,nt,nt,
Cc1ccc(C(=O)NC2(O)C(=O)c3ccccc3C2=O)cc1C,45µM*,-12%,-9%,2µM*,12%,-15%,?,GALK confirm=27µM*;Redox cycling=12µM*;HEK293 tox=3%
CC(C)CCNC(=O)c1ccc2nc(CCc3ccccc3)oc2c1,-20%,1%,-6%[60.1 µM],7%,5%,2%,nt,
Cc1ccc2c(=O)cc(C(=O)Nc3nc4ccc(Cl)cc4s3)oc2c1C,79µM*,-6%,?,?,6.3µM*,?,?,
Cc1c(C(=O)N(C)C2CCCCC2)sc2nc3ccc(N)cc3n12,nt,nt,-15%[60.1 µM],nt,nt,nt,nt,
Cc1cccc(-n2nc(C)c3c(C(=O)O)cc(-c4cccs4)nc32)c1,-9%,i,-6%,98%,-11%,-12%,nt,
COc1ccc2occ(CC(=O)Nc3ccc(S(=O)(=O)Nc4nc(C)cc(C)n4)cc3)c2c1,25µM*,-9%,?,79µM*,28µM*,?,?,Pol kappa inh-2=42*
COc1ccccc1C(=O)Nc1nc2nc(C)c(Cc3ccccc3)c(=O)n2[nH]1,?,-10%,-23%,18%,-11%,9%,76*,
COc1cc2ccc3c(CCN(C)C)cc(OC)c(OC)c3c2cc1OC,-27%,-10%,-20%,?,26%,?,nt,
CCOC(=O)C1=C[C@@]2(CC)CCCN3CCc4c(n1c1ccccc41)C32 (stereo partly specified),nt,nt,-11%[60.1 µM],nt,nt,nt,nt,
O=C(O)CCc1ccc(-c2cccs2)n1CCC(=O)O,10µM*,-6%,?,?,22µM*,-1%,?,
O=C(Nc1ccccc1Br)c1cnn2c1NC(=C1CC1)C=C2C(F)F,nt,nt,-19%,?,nt,-4%,nt,
Cc1cccc(C)c1NC(=O)CN(C)C(=O)c1ccc2nc[nH]c2c1,?,-11%,?,22µM*,nt,-2%,67*,
Cc1ccc2c(CC(=O)Nc3ccc(S(=O)(=O)Nc4nc(C)cc(C)n4)cc3)coc2c1,-8%,-4%,-29%,0%,-3%,-3%,nt,
Cc1onc(-c2ccccc2Cl)c1C(=O)NCc1ccco1,45µM*,-11%[11.5 µM],?,?,28µM*,-7%,?,
Cc1[nH][nH]c(=O)c1C(c1ccc(-c2ccc(Cl)c(C(=O)O)c2)o1)c1c(C)[nH][nH]c1=O,10µM*,-7%,50µM*,3.2µM*,-25%,?,60*,GALK confirm=?;Redox cycling=4.7µM*;HEK293 tox=-7%;Pol kappa inh-2=24*
COc1ccc(Cl)cc1NC(=O)CC(C)=O,-16%,4%,-10%,-1%,22%,0%,nt,
O=[N+]([O-])c1ccccc1/C=C/c1ccnc2ccccc12,nt,nt,-19%,?,nt,-26%,nt,
CCOCc1nnc(NC(=O)c2cc(OC)c(OC)c(OC)c2)s1,-4%,12%,-15%,107%,-3%,-3%,nt,
SMILES,Pol eta inh-1,PGK inhibitor,Pol kappa inh-1,Pol iota inh,Pol beta inh,FEN1 inhibitor,Pol eta inh-2,others
COc1ccc(-c2nnc(SCC(=O)Nc3ccc(C(=O)O)cc3)n2-c2ccc(Cl)cc2)cc1,-4%,0%,6%,-6%,?,2%,nt,
COc1cc(/C=C/C(=O)c2ccc(NS(=O)(=O)c3ccc(C)cc3)cc2)cc(OC)c1O,10µM*,-9%,-13%,?,-14%,?,?,
COc1ccc(C2N=C(Nc3nc4ccccc4o3)NC3=C2C(=O)CC(C)(C)C3)cc1 (stereo unspecified),nt,nt,-15%,9%,nt,12%,nt,HEK293 tox=-16%
COc1cc(/C=N/Nc2ccccc2[N+](=O)[O-])ccc1OC(=O)c1ccccc1F,-11%,2%,-3%,42%,5%,14%,nt,
C=C1C=C(C)n2ncc(C(=O)Nc3ccc(C)cn3)c2N1,nt,nt,-1%,?,nt,-11%,nt,
Cc1nc(CC(=O)N/N=C/c2ccc(OCC(=O)O)cc2)cs1,-32%,i,9%,-22%,4%,41%,nt,
COc1ccc(C2=CC3=C(Br)C(=O)C(C)(OC(=O)c4cccs4)C(=O)C3=CO2)cc1 (stereo unspecified),40µM*,-29%,?,?,nt,?,?,
CC(C)c1ccc(NS(=O)(=O)c2ccc3[nH]cc(C(=O)N4CCCC4)c(=O)c3c2)cc1,?,-14%,?,79µM*,?,-15%,43*,
